# Ub-GFP proteasome: proteasome inhibitors stabilizing ubiquitin-GFP reporter | Ubiquitin-GFP reporter cells, proteasome inhibition, GFP fluorescence; response scale: untreated = 0%, 10 µM MG-132 = 100% | Potency, µM (doses to about 45.9 µM), for the others: top-dose activation (GFP accumulation), actives largely listed as activators | 67,000 tested, under 10 active; active means well fitted activation curve with a large enough effect, not every such curve was filed as active; inconclusive means small, poorly fitted or top-dose-only effect, or another doubt; inactive means no such curve, though single readings can be large or run the other way; further: potency means the concentration at half of the fitted maximal effect
#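 U2OS cells stably expressing ubiquitin(G76V)-GFP, seeded overnight in 0.5% FBS medium, were exposed to compounds (qHTS, 46 uM to 2.9 nM) for 4 hr at 37 °C. GFP-positive cells were counted by laser cytometry (488 ex/515 em), normalized between basal and 10 uM MG-132.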
# HEK293 cAMP ctrl: parental HEK293 cAMP activation (counter-screen); 73,000 compounds, 2.5% hits; Potency, µM (doses to about 57.1 µM), for the others: top-dose activation, hits mostly activators; parental HEK293 CNG cAMP sensor, membrane potential fluorescence; further: potency means the concentration at half of the fitted maximal effect; % of control where 0% means no effect; nearly all actives have a fitted effect of over 55% in size
#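 Parental HEK 293 cells stably expressing a modified CNG channel (no TSHR) report cAMP rise as membrane depolarization. Membrane potential dye with 100 uM RO 20-1724 was loaded for 60 min at room temperature, then compound added for 30 min; fluorescence read at 590 nm.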
# HBB splice mod: hemoglobin beta splicing modulation | HBB splicing reporter cell assay, activation; EGFP reporter with mutant IVS2-654 intron; response scale: normalised to 500 nM splice-correcting PNA | Potency, µM (top dose mostly 46.1 µM), for the others: at the top dose activation, usual class: activators | 65,000 compounds, 0.06% hits | AID 925; further: potency means the concentration at half of the fitted maximal effect; 0% is about no effect
#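 HeLa cells stably expressing EGFP interrupted by mutant beta-globin intron 2 (IVS2-654), 500/well in 2% FCS. Treated with compound for 2 days at 37C. Splicing correction scored as total well GFP intensity (488 nm excitation, 500-520 nm emission); 500 nM antisense PNA served as control.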
# TSHR agonist: agonists of human thyroid stimulating hormone receptor. P16473. HEK293-CNG-TSHR cells (CNG channel as cAMP sensor), membrane potential dye, cAMP. Potency, µM (doses to about 57.1 µM), for the others: at the highest dose activation, actives largely listed as activators. 73,000 compounds, 0.48% hits. AID 926; active means well fitted activation curve with a large enough effect in the main read-out, with a control signal flat, not every such curve was filed as active; inconclusive means small, poorly fitted or top-dose-only effect, or a change in a side signal; inactive means no such curve, though single readings can be large or run the other way; % of control where 0% means no effect;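 further: the control signal comes from parental cells without the receptor; potency means the concentration at half of the fitted maximal effect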
# Target sequence (P16473 whole entry, looked up): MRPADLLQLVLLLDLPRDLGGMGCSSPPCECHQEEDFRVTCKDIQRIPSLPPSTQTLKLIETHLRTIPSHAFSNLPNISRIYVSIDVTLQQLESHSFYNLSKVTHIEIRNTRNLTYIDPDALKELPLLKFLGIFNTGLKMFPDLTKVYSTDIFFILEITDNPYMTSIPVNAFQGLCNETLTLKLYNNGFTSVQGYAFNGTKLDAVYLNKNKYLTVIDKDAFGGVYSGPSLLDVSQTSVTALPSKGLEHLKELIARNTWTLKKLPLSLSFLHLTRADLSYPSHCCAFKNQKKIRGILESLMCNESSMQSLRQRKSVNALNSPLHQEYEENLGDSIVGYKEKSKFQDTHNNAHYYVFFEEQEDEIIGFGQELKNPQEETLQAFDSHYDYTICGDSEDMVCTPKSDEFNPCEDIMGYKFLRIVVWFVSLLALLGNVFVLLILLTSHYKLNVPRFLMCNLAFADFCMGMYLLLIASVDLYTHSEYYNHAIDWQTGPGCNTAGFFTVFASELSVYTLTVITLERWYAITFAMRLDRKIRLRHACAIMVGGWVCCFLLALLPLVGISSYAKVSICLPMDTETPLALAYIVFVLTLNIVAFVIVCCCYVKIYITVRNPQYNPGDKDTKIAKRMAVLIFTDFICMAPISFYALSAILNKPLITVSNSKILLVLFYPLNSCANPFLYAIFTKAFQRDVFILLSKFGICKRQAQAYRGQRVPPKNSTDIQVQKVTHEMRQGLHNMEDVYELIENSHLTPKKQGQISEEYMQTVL
#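 cAMP rise detected as CNG-channel membrane depolarization by fluorescent dye (emission 590 nm), 30 min after compound, following 60 min dye loading containing 100 uM RO 20-1724 at room temperature. Cells: TSHR/CNG HEK 293, with parental CNG HEK 293 as control.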
# GFP derepression: derepresses silenced GFP locus in mouse C127i cells. mouse C127i GFP locus derepression, cytometry, 30 h. Potency, µM (top dose mostly 46.1 µM), inactives show at the top dose GFP derepression (activation). 68,000 compounds, 0.09% hits. AID 597; further: % of control where 0% means no effect
#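 Derepression screen: silenced CMV-GFP reporter in murine C127i cells, 30 h compound incubation at 37 C, washed cells imaged by laser-scanning cytometer to enumerate GFP-expressing objects of 20 to 120 um.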
# An asterisk follows results filed as active; ? = inconclusive; . = no result shown; [ ] = remark or other dose. This is a sample that favours compounds with a hit; in the whole collection about 3% have one here. Unless noted, the call rests on the fitted dose curve; in most records, active means well fitted curve in the direction sought with a large enough effect; inconclusive means small, poorly fitted or top-dose-only effect, or another doubt; inactive means no such curve, though single readings can be large; an effect the other way counts as inactive or inconclusive.
SMILES,Ub-GFP proteasome,HEK293 cAMP ctrl,HBB splice mod,TSHR agonist,GFP derepression
CCOC(=O)c1[nH]c(C)c(C(=O)c2cc(F)ccc2F)c1C,-5.7%,11.6%,-1.7%,31.6µM*,6.5%
COC(=O)[C@@]1(Cc2ccc(F)cc2)[C@H]2c3cc(C(=O)N(C)C)n(Cc4cc(C)n(C)n4)c3C[C@H]2CN1C(=O)c1ccccc1,.,?,1.2%,?,.
O=C(NCc1ccc2c(c1)OCO2)c1ccc(COc2cccc(Cl)c2)o1,-1.3%,20µM*,-0.2%[57.5 µM],?,0.0%
CC(=O)N[C@H]1C[C@@H]1c1ccccc1,.,.,.,.,0.0%[20.6 µM]
COc1ccc(N2CCN(C(=O)c3ccc(CS(=O)(=O)c4ccc(OC)cc4)o3)CC2)cc1,-12.7%,?,-0.7%,?,.
CN1CCc2cc3c(cc2C(=O)Cc2ccc4c(c2C1)OCO4)OCO3,2.6%,?,.,?,-2.5%[9.22 µM]
COc1ccc(OC)c(NC(=O)CSCc2cnn(-c3ccccc3)c2-n2cccc2)c1,8.6%,25.1µM*,0.6%,?,3.9%
NC(=O)CN1CCN(C(=O)NC2CCCCC2)CC1,-13.9%,25.1µM*,-0.1%,?,.
O=P(O)(O)C(O)C(F)(F)C(F)(F)C(F)(F)C(F)F (stereo not given),-5.4%,3.98µM*,-1.0%,?,1.1%
O=C(O)C[C@@H]1CCCc2ccccc2[C@H]1O,2.3%,?,0.2%,?,1.1%
Cc1cc2oc(=O)cc(CN3CCC(C)CC3)c2cc1Cl,-15.4%,25.1µM*,-1.5%,?,0.9%
C[Si](C)(C)Cl,.,20.2%,-0.7%,0.2%,.
CCOC(=O)N1CCN(S(=O)(=O)c2ccc(C)cc2)C1c1ccc(OC)cc1 (stereo not given),-8.3%,?,-0.3%[9.22 µM],?,-2.2%
CCNC(=O)C1CC(=O)N(Cc2ccc3c(c2)OCO3)C(=Nc2ccc(OCC)cc2)S1 (stereo not given),6.0%,8.3%,1.7%[0.369 µM],31.6µM*,2.6%
O=C1[C@@H]2[C@@H]3C=C[C@H]([C@@H]2C(=O)N1CN1CCSCC1)[C@@H]1[C@@H]2C(=O)N(CN4CCSCC4)C(=O)[C@@H]2[C@H]31,-0.9%[9.17 µM],2.8%[11.4 µM],0.6%[9.22 µM],-2.5%[11.4 µM],4.4%[9.22 µM]
O=C(O)CC(c1ccccc1)c1ccccc1,.,28.1%,0.1%[0.369 µM],9.6%,-2.1%
O=C1OC(=O)c2ccccc21,.,6.7%,0.9%,-3.0%,.
CCOC(=O)c1ccc(N2C(=O)C3CC=CCC3C2=O)cc1 (stereo not given),0.0%,-8.8%,0.0%[9.22 µM],8.6%,-1.6%
CC1(C)[C@@H](O)CC[C@@]2(C)[C@H]1CC[C@]1(C)[C@H]2C(=O)C=C2[C@@H]3C[C@@](C)(C(=O)O)CC[C@]3(C)CC[C@@]21C,-2.1%,?,.,?,2.3%[9.22 µM]
c1ccc(Cn2c(-c3ccco3)nc3nc4ccccc4nc32)cc1,-9.2%,18.9%,6.5%[57.5 µM],8.3%,2.1%
O=C(CSc1ncc(-c2ccccc2)n1-c1ccccc1)NCc1ccco1,19.2%,31.6µM*,-0.9%,?,2.1%
O=C(CCc1ccccc1)Nc1c(F)c(F)c(F)c(F)c1F,0.0%,15.8µM*,0.4%[9.22 µM],?,2.2%
COC(=O)[C@@]1(Cc2ccc(F)cc2)[C@H]2c3cc(C(=O)N4CCCC4)n(Cc4ccc(S(C)(=O)=O)cc4)c3C[C@H]2CN1C(=O)c1ccccc1,.,15.8µM*,0.3%,?,.
Cc1cccc2cc(C#N)c(SCC(=O)N3CCC(C)CC3)nc12,-3.8%,25.1µM*,0.0%[57.5 µM],?,-1.9%
CCOc1ccccc1C(=O)Nc1cc(OC)ccc1OC,.,25.1µM*,.,?,.
SMILES,Ub-GFP proteasome,HEK293 cAMP ctrl,HBB splice mod,TSHR agonist,GFP derepression
COc1ccccc1-c1nccc(N2CCN(C)CC2)n1,-4.0%,28.2%,1.4%,25.7%,-2.9%[9.22 µM]
CC(C)=C1C2C=CC1C1C(=O)N(c3ccc4c(c3)OCO4)C(=O)C21 (stereo not given),-14.8%[9.17 µM],3.5%[11.4 µM],-1.5%[0.0738 µM],2.51µM*,-1.5%
Cc1cc2oc(=O)cc(CN3CCN(Cc4ccccc4)CC3)c2cc1Cl,-0.5%,28.8%,0.1%[57.5 µM],18.0%,3.8%
O=C(CSc1nnc(CNc2ccc(F)cc2)n1Cc1ccccc1)NCc1ccco1,1.0%,15.7%,0.0%[57.5 µM],9.6%,-1.6%
O=C(Cl)c1cccc([N+](=O)[O-])c1,.,-16.2%,-0.1%,?,.
CCOc1ccc(C2C=C(c3ccc(C)cc3)Nc3nnnn32)cc1 (stereo not given),20.0%,18.4%,2.3%[1.84 µM],19.9%,9.8%
Cc1noc(C)c1COC(=O)c1ccccc1Oc1ccccc1,-2.6%,31.6µM*,-0.3%,?,0.0%
COC(=O)C1=C(C)N(C)C(C)=C(C(=O)OC)C1c1ccc(F)c(Br)c1,-0.8%,31.6µM*,-0.4%[9.22 µM],?,0.3%
O=C1CCCC=C1[C@H](O)CCCCBr,.,2.7%[11.4 µM],3.3%[9.22 µM],3.2%[11.4 µM],.
COc1cc(NC(=O)CSCc2cnn(-c3ccccc3)c2-n2cccc2)cc(OC)c1,2.5%,11.2%,6.2%,22.6%,-2.9%
COc1ccccc1N(CCC#N)C(=O)CSc1ccc2c(c1)OCCO2,-6.1%,5.5%,2.1%[57.5 µM],25.1µM*,2.6%
CN1CCN(c2ncc3nc(-c4ccccc4)c(=O)n(C)c3n2)CC1,-3.3%,21.6%,0.0%,-2.3%,13.5%[9.22 µM]
CCOC(=O)c1ccc(N2C(=O)CC(Sc3nnc(C)s3)C2=O)cc1 (stereo not given),.,.,.,.,10.5%[20.6 µM]
COc1ccc(C)cc1NC(=O)CN1CCN(c2ccccc2F)CC1,-2.1%,15.8µM*,-1.3%,?,2.1%
Cc1cc(C)c2nc(SCC(=O)N3CCCCC3)c(C#N)cc2c1,1.9%,?,0.0%,?,1.0%
CCCn1c(-c2ccc(F)cc2)nc2c(NCCCCN(C)C)nc(C)nc21,-12.6%,?,-0.5%,?,.
CC1CCCC(C)N1C(=O)Cn1c(SCC(=O)NCc2ccc3c(c2)OCO3)nc2ccccc21 (stereo not given),0.0%,15.8µM*,4.0%,?,-3.6%
O=C(C1Cc2ccccc2CN1S(=O)(=O)c1ccc(F)cc1)N1CCCCCC1 (stereo not given),3.7%,?,0.9%[57.5 µM],?,0.6%
CC1Oc2ccccc2N(CC(=O)c2cccc(Cl)c2)C1=O (stereo not given),-4.7%,?,.,?,5.8%
O=C(Oc1cccc2cccnc12)c1ccc(Br)o1,-2.5%,5.1%,.,2.3%,5.01µM*
COc1ccccc1Cn1c(-c2ccco2)nc2nc3ccccc3nc21,-1.9%,13.0%,2.0%[57.5 µM],-1.5%,12.6µM*
CC(CCC(=O)O)(c1cc(Br)c(O)c(Br)c1)c1cc(Br)c(O)c(Br)c1,-4.6%[9.17 µM],1.26µM*,2.6%[9.22 µM],?,2.3%[9.22 µM]
CC(C)CCNC(=O)C1CCN(S(=O)(=O)c2ccc3c(c2)CCC(=O)N3)CC1,2.6%,6.31µM*,0.9%,?,-3.9%

# Screens from PubChem BioAssay.
